# Screens as filed in PubChem BioAssay.
# PostGolgi ctrl: growth inhibition of yeast control strain, primary screen, counter-screen for post-Golgi transport modulator project; 98,000 compounds, 5% hits; efflux-deficient yeast background strain, growth absorbance A615, 16 h; inhibition, % at 10 µM; AID 738, 2007
# CYP2C9 inhib: blockers of cytochrome P450 2C9 activity – biochemical, luminescence, ADME assay, primary screen; 96,000 compounds, 20% hits; CYP2C9 Supersomes, luciferin-H conversion; AID 777, 2007; inhibition, % at 5 µM; P11712;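 active = blocking of liver enzyme CYP2C9 beyond about 50% at 5 µM, limit read from the data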
# PostGolgi yeast: phenotypic screen on post-Golgi transport, primary screen. inhibition, % at 10 µM. post-Golgi transport phenotypic cell assay. 98,000 compounds, 0.9% hits;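 also: yeast cells grown in 1536-well plates; yeast grown about 18 h at 30C before absorbance read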
# CYP2C19 act: human CYP2C19 activators, primary screen, biochemical, luminescence; AID 1025, 2008; recombinant CYP2C19, luciferin-H EGE luminescence; active compounds read high; 0 = fully inhibited enzyme, 1 = untreated enzyme; 96,000 tested, under 10 active; activation factor at 5 µM;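 active = activation factor of at least 2 at 5 µM in the primary screen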;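 also: 0 = wells with 2.5 mM tranylcypromine and 1 = vehicle-only wells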
# Target sequence (P33261 whole entry, looked up): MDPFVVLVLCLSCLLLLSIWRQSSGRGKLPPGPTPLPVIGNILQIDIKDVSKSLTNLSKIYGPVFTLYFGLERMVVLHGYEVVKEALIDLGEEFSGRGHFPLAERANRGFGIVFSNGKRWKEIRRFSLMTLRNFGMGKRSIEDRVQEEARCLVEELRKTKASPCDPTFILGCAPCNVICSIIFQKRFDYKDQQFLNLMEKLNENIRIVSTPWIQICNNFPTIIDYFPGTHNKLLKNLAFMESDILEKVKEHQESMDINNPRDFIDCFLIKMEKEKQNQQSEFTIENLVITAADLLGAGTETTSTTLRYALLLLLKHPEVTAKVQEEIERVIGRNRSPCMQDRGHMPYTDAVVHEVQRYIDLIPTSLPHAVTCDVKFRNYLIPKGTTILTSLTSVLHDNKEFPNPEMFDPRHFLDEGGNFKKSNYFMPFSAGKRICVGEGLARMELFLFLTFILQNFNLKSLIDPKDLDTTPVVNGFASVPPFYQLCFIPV
# CYP2C19 inh: blockers of cytochrome P450 2C19 activity – biochemical, luminescence, ADME assay, primary screen. P33261. CYP2C19 Supersomes, luciferin-H EGE luminescence, 30 min. inhibition, % at 5 µM. 96,000 compounds, 21% hits;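 active = CYP2C19 inhibition above a set limit at 5 µM in the primary screen, cut at about 50% in these data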;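 also: plate controls were negative control wells for no effect and 2.5 mM tranylcypromine positive control for full effect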
# CYP2C9 act: human CYP2C9 activators, primary screen, biochemical, luminescence; Cytochrome P450 2C9 (Homo sapiens), P11712; recombinant CYP2C9, luciferin-H conversion; active compounds read high; factor 1 = untreated enzyme, 0 = blocked; activation factor at 5 µM; 96,000 compounds, 1.4% hits; AID 1024, 2008;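 active = activation factor of 2 or more for CYP2C9 at a 5 µM dose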;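 also: 0 = sulfaphenazole-blocked wells and 1 = vehicle-only wells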
# The depositor's hits bear a star; / = no result shown. Shown are actives, neighbours in structure and some others; about 32% of the full set was active somewhere. Rule as the data show it, unless noted: active = inhibition above about 30%; inactive = the rest.
SMILES,PostGolgi ctrl,CYP2C9 inhib,PostGolgi yeast,CYP2C19 act,CYP2C19 inh,CYP2C9 act
CCCCOC(=O)Cn1c(=O)c2c(nc(Br)n2Cc2ccccc2)n(C)c1=O,22.9,78.5*,-13.8,0.1,89.4*,0.2
N#Cc1nc(Cc2cccc3ccccc23)oc1NCCN1CCOCC1,12.1,-7.6,0.5,1.1,-10.8,1.1
CC(C)c1nc(SCC(=O)N2c3ccccc3CC2C)c2ccccc2n1 (stereo unspecified),37.0*,98.6*,11.9,0.4,59.1*,0
O=S(=O)(NCc1ccc(F)cc1)c1ccc2c(c1)OCCO2,14.3,-95.0,4.0,0.4,59.8*,2*
C=CCNC(=O)/C(=C\C=C\c1ccccc1)NC(=O)c1ccc(OCCCC)cc1,19.3,36.0,3.1,0.8,18.0,0.6
CCOCCCNS(=O)(=O)c1ccc(Br)cc1,2.6,-34.6,-4.2,0.1,89.8*,1.3
COc1ccc2nc(/N=C\N(C)C)sc2c1,10.6,-9.8,8.3,0.9,9.6,1.1
CCOC(=O)c1c(NC(=O)CSc2nnc(-c3ccccc3)n2CC)sc(C(C)=O)c1C,16.7,97.3*,-1.6,0.1,89.7*,0
CN(CC(=O)Nc1ccncc1)S(=O)(=O)c1ccc(Br)cc1,3.6,76.6*,3.5,0,99.5*,0.2
CCC(Cc1ccccc1)NC(=O)C1CCN(S(=O)(=O)c2c(C)noc2C)CC1 (stereo unspecified),-9.6,11.1,0.0,1.2,-19.5,0.9
COCCNC(=O)c1nn(-c2cc(OC)cc(OC)c2)c(=O)c2ccccc12,1.5,19.8,-0.5,0.9,9.1,0.8
Clc1ccccc1OCc1nc(-c2ccccn2)no1,14.4,22.3,12.9,0.2,84.7*,0.8
O=C(N/N=C/c1ccc2c(c1)OCO2)/C(=C/c1ccc2c(c1)OCO2)NC(=O)c1ccccc1,7.1,-2.9,-2.8,1,-4.7,1
CN(Cc1c(O)ccc2c1oc(=O)c1ccccc12)C1CCCCC1,5.8,26.5,3.6,0.5,50.2*,0.7
CN1CCN(CC#CCn2c3ccccc3c3ccccc32)CC1,-3.1,-38.3,-2.7,0.4,58.9*,1.4
Cc1onc(-c2ccccc2Cl)c1C(=O)Nc1nnc(C(C)C)s1,17.9,59.3*,-7.9,0.8,18.6,0.4
CCOc1cc(NC(=O)C2CC2)c(OCC)cc1NC(=O)c1ccccn1,9.8,5.1,6.6,1.1,-5.3,0.9
CCOC(=O)Cc1c(C)nc2c(-c3ccccc3)c[nH]n2c1=O,9.4,19.7,-1.9,1.1,-6.2,0.8
CC(C)NC(=S)NNC(=O)C12CC3CC(CC(C3)C1)C2,4.8,-7.2,-2.5,0.9,6.4,1.1
CCOC(=O)CSc1nc2c(c(=O)n1-c1ccc(OC)cc1)SCC2,-0.7,30.1,0.5,0.8,20.7,0.7
CN(c1ccc(C(=O)N2CCOCC2)cc1[N+](=O)[O-])C1CCCCC1,1.8,-2.2,1.8,1,0.2,1
CCC1(CC)C(=O)NC(=O)NC1=NCCc1c[nH]c2ccccc12,3.9,21.2,8.7,0.7,33.8,0.8
Cc1c(CCO)c(=O)n(-c2ccccc2)n1S(=O)(=O)c1c(Cl)cc(Cl)cc1Cl,17.4,36.5,0.3,0.4,57.3*,0.6
COc1ccc(-c2cc(C(=O)N3CCc4ccccc4C3)no2)cc1OC,20.1,28.4,-2.9,0.7,27.5,0.7
Cn1c(=O)c2c(nc(CN3CCN(Cc4ccccc4)CC3)n2Cc2ccccc2)n(C)c1=O,17.3,9.2,-1.0,0.6,37.9,0.9
SMILES,PostGolgi ctrl,CYP2C9 inhib,PostGolgi yeast,CYP2C19 act,CYP2C19 inh,CYP2C9 act
CCOc1ccc2nc(NC(=O)c3ccc(OC)c(S(=O)(=O)N4CCOCC4)c3)sc2c1,10.4,25.2,12.3,0.9,11.3,0.7
CN(C)c1ccc(C(CC(=O)O)NC(=O)c2ccc(Cl)cc2)cc1 (stereo unspecified),-6.1,3.4,3.6,0.9,13.7,1
COc1ccc(C(O)(C(=O)NNc2ccc(C)cc2)c2cccs2)cc1 (stereo unspecified),-6.2,24.1,21.5,0.2,76.8*,0.8
CCOC(Cn1c(CCCO)nc2ccccc21)OCC,-6.9,-9.4,-3.3,0.9,9.3,1.1
CCOc1ccc(/C=C/[N+](=O)[O-])c2ccccc12,80.7*,8.5,77.6*,0.8,19.1,0.9
COc1ccc(OC)c(-c2[nH]nc3c2C(c2ccco2)C(C#N)=C(N)O3)c1 (stereo unspecified),6.1,38.8,3.6,0.2,80.4*,0.6
O=C(OCc1ccccc1Cl)c1cccnc1Cl,8.7,-83.8,9.0,0.7,29.4,1.8
COc1ccc(OCC(O)CN(C2CCCCC2)C2CCCCC2)cc1 (stereo unspecified),6.4,13.0,0.2,1,-3.6,0.9
Cc1c(OC(=O)c2ccc([N+](=O)[O-])cc2)c2c(c[n+]1C)COC(C)(C)OC2,13.8,24.1,-1.6,0.9,8.4,0.8
CCCc1c(O)nc(SCC(=O)NCCc2ccc(OC)c(OC)c2)[nH]c1=O,-8.6,-14.3,-4.2,0.9,10.0,1.1
N#Cc1nc(Cc2cccc3ccccc23)oc1NCc1ccc(F)cc1,31.4*,89.9*,-6.2,0.5,51.5*,0.1
COC(=O)CNC(=O)c1c(-c2ccccc2Cl)noc1C,16.4,-4.9,-7.5,0.9,10.6,1
CCS(=O)(=O)N1CCCC(C(=O)NCCc2ccccc2)C1 (stereo unspecified),1.1,26.6,-2.0,0.8,15.9,0.7
CCCC1(c2ccccc2)NC(=O)N(CCN2C(=O)c3ccccc3C2=O)C1=O (stereo unspecified),4.4,37.7,2.4,0.1,89.3*,0.6
COc1cc(C(=O)Nc2sc3c(c2C(=O)NCc2ccco2)CCCC3)cc(OC)c1OC,3.5,76.4*,7.6,0.4,61.1*,0.2
CCN(CC)c1cc(C)c2cc(NC(=O)CNC(C)=O)ccc2n1,33.3*,14.0,17.7,1,-1.5,0.9
C1=CC2c3ccccc3NC(c3ccncc3)C2C1 (stereo unspecified),6.1,72.6*,2.3,0.2,81.9*,0.3
Cc1cccc(C)c1NC(=O)c1c(C)nn(-c2ccccc2)c1Cl,6.5,43.5,9.7,0.5,50.6*,0.6
CC(C)Cn1c(N)c(C(=O)NCC2CCCO2)c2nc3ccccc3nc21 (stereo unspecified),10.5,85.3*,-2.8,0.4,64.7*,0.1
O=C(NC(NNc1ccc([N+](=O)[O-])cc1)(C(F)(F)F)C(F)(F)F)c1ccccc1Cl,44.2*,53.4*,0.8,0.6,45.0,0.5
O=C(NC1CCCCC1)c1ccc(CN2CCOCC2)cc1,5.0,11.2,9.9,1.2,-16.8,0.9
